Structures are written as SMILES. The whole screen tested about 2,100 compounds, of which about 210 (10%) were called active. Another 53% or so got no clear call; they are omitted. Calls come from the whole dose curve; as a rule, active = well fitted inhibition curve with a large enough effect; inconclusive = small, poorly fitted or top-dose-only effect, or effect the other way; inactive = no such curve, though single readings can be large or run the other way. This is one part of the list. Entries that show only a call come without a potency.
Potency is the fitted concentration of half-maximal effect.

The assay can be described thus: IN Cell qHTS Assay for Inhibitors of the mTORC1 Signaling Pathway in MEF (Tsc2-/-, p53-/-) Cells: Sytravon. Note: nearly all actives have a fitted effect of over 60% in size. As to conditions: phospho-rpS6 immunofluorescence, 24 h; series mostly up to 38.3 µM. The method in brief:
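Tsc2-/-, p53-/- MEFs (empty-vector) treated with compound 24 h at 37 degree Celsius, then fixed and stained for phospho-rpS6 Ser235/236 (Alexa-488) plus Hoechst. Reported as % positive cells, thresholds set against 7.5 nM rapamycin and DMSO wells.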
For the molecule `CCOc1ccc(CNCc2c(C(=O)O)n(Cc3ccccc3C)c3cc(OC)ccc23)cc1OC`, the Potency entry was “inactive”. Consider `CCS(=O)(=O)c1ncc(Cl)c(C(=O)N(Cc2ccccc2)Cc2ccco2)n1`, for which the Potency is 3.69 µM (active). To `Cc1ccccc1Cn1nnc2c(=O)[nH]c(C3CCN(C(=O)c4ccccc4Cl)CC3)nc21` belongs “inactive”. To `CCOC(=O)c1cnc2c(Cl)cc(Cl)cc2c1Nc1cc(C(=O)O)ccc1C` belongs “inactive”; to `CCOC(=O)Cn1c(=O)n(-c2ccccc2OC)c2nc(-c3ccccc3F)nc(C(N)=O)c21`, “inactive”; to `CCc1nnc(NC(=O)c2nc(S(=O)(=O)Cc3cccc(C)c3)ncc2Cl)s1`, 9.27 µM (active). In the case of `COc1ccccc1C1C(C(=O)Nc2ccccc2)=C(C)Nc2nc(-c3ccccc3)nn21` (centres undefined), the Potency result was “inactive”. `CCCc1cc(N2CCN(c3ccccc3)CC2)n2cnnc2n1`: the Potency entry is “inactive”. Regarding `COc1cc(CNC(=O)c2ccc3nc(Cc4ccccc4)oc3c2)cc(OC)c1OC`, the Potency entry was “inactive”. To `O=C(COc1ccc2oc3c(c2c1)CCCC3)Nc1cccc(Br)c1` belongs “inactive”; to `Cc1cc(-c2ccc(C)c(S(=O)(=O)N3CCOc4ccc(Cl)cc43)c2)on1`, “inactive”.

On to `O=C1C(Nc2ccccc2)=CC(c2ccc(Br)cc2)N1c1ccccc1` (centres undefined), for which the Potency result was “inactive”.

On to `CCNS(=O)(=O)c1ccc(NC(=O)CSc2nc(-c3ccco3)cc(C(F)(F)F)n2)cc1`, for which the Potency was 0.233 µM (active). For the molecule `CCc1ccccc1NS(=O)(=O)c1ccc2[nH]cc(C(=O)NC3CCCC3)c(=O)c2c1`, the Potency result is “inactive”. To `Cc1ccc(NC(=O)c2nc(S(=O)(=O)Cc3ccc(F)cc3)ncc2Cl)cc1C` belongs 1.65 µM (active); to `COc1cccc(CNC(=O)CCn2cccn2)c1`, “inactive”; to `C=CCc1ccc(OCc2ccc(C(=O)Nc3ccc(NC(C)=O)cc3)o2)c(OC)c1`, “inactive”. In the case of `Cc1ccc(NC(=O)c2c(C)oc3ccc(O)c(CN4CCCCCC4)c23)c(C)c1` it was “inactive”; in that of `CCS(=O)(=O)c1ncc(Cl)c(C(=O)NCc2ccccc2)n1`, 3.29 µM (active). To `Clc1ccc(-n2ncc3c(NC4CCCC4)ncnc32)cc1` belongs “inactive”; to `Cc1ccc(CSc2oc(-c3ccco3)nc2S(=O)(=O)c2ccc(Cl)cc2)cc1`, “inactive”; to `Cc1cccc(C(=O)Nc2c(-c3ccc(F)cc3)nc3ccccn23)c1`, “inactive”.

Take `Cc1cccc(Nc2nc(Nc3cccc(C)c3)nc(N3CCOCC3)n2)c1`: the Potency was 1.47 µM (active). With `CCn1ccc2cc(S(=O)(=O)N3CCCN(C(=O)NCC(C)C)CC3)ccc21`, the Potency entry is “inactive”. In the case of `Cc1ccc(-c2nc(N3CCCC(C)C3)c3ccccc3n2)cc1` (centres undefined) it was “inactive”; in that of `CCc1ccccc1-n1c(SCC(=O)Nc2ccc(C)cc2)nc2n[nH]c(C)c2c1=N`, “inactive”. As for `Cc1ccc(C)c(NC(=O)c2nc(S(=O)(=O)Cc3ccc(F)cc3)ncc2Cl)c1`, the Potency was 3.29 µM (active). To `COc1ccc(NC(=O)c2c(NCc3ccc(C)o3)sc3c2CCC(C)C3)cc1` (centres undefined) belongs “inactive”. Consider `CCOC(=O)c1cccc(NC(=O)c2cc3sccc3n2Cc2ccc(Cl)cc2)c1`, for which the Potency entry was “inactive”.

Regarding `O=C1CC(c2ccccc2)Cc2[nH]c(=O)c(-c3nc(-c4cccc(Cl)c4)cs3)cc21` (centres undefined), the Potency result was “inactive”.

In the case of `CCS(=O)(=O)c1ncc(Cl)c(C(=O)NCc2ccc(OC)cc2)n1`, the Potency is 3.29 µM (active). With `COc1ccc(CNc2oc(/C=C/c3cccc(OC)c3)nc2C#N)cc1`, the Potency result was “inactive”.

Turning to `CCC(=O)N1CCc2cc(Br)cc(S(=O)(=O)N3CCCC(C(=O)Nc4ccc(CC)cc4)C3)c21` (centres undefined), the Potency entry is “inactive”. On to `COc1ccc(CCN2C(=O)c3[nH]nc(-c4ccccc4O)c3C2c2cccc(OC)c2)cc1` (centres undefined), for which the Potency is 20.7 µM (active). Turning to `COc1cc(-c2nc(-c3ccccc3)c(-c3ccc(Br)cc3)[nH]2)cc(OC)c1O`, the Potency result was “inactive”. To `CC1CCc2nc3ncn(CC(=O)Nc4cccc(C#N)c4)c(=O)c3cc2C1` (centres undefined) belongs “inactive”.

For the molecule `COc1ccccc1N1CCN(C(=O)c2cnc(N3CCCCC3)c3ccccc23)CC1`, the Potency was 5.85 µM (active). In the case of `COc1ccc(NS(=O)(=O)c2ccc3c(c2)CCCN3C(=O)C2CCC2)cc1OC` it was “inactive”; in that of `Cc1ccc(CN2C(=O)C(=O)c3cc(Br)cc(C)c32)cc1`, 5.85 µM (active); in that of `CC(C)(C)c1ccc(C2NC(=O)c3n[nH]c(-c4cccs4)c32)cc1` (centres undefined), “inactive”.

As for `O=C(C1CCC(CNS(=O)(=O)c2ccc(Br)s2)CC1)N1CCN(c2ccccc2)CC1` (centres undefined), the Potency result was “inactive”. To `COc1ccc(N2CC(c3nc(-c4cc(OC)c(OC)c(OC)c4)no3)CC2=O)cc1Cl` (centres undefined) belongs “inactive”; to `CCC(C)S(=O)(=O)c1oc(-c2cccs2)nc1S(=O)(=O)c1ccccc1` (centres undefined), 1.47 µM (active). In the case of `Cc1cccc(Nc2nnc(-c3ccc(C)c(S(=O)(=O)N4CCN(C)CC4)c3)c3ccccc23)c1` it was 14.7 µM (active).

For the molecule `CCOC(=O)c1ccc(N2C(=O)c3n[nH]c(-c4cccs4)c3C2c2ccc(CC)cc2)cc1` (centres undefined), the Potency result is “inactive”. For the molecule `Cc1ccccc1CNCCCSc1nnnn1-c1ccccc1`, the Potency entry was “inactive”.

On to `Cc1cc(N2CCN(C)CC2)nc2ccc(NC(=O)c3ccc(C(C)(C)C)cc3)cc12`, for which the Potency was 1.85 µM (active). To `Cc1cc(Cl)ccc1NC(=O)C1CCCN1S(=O)(=O)c1ccc2c(c1)CCCC(=O)N2` (centres undefined) belongs “inactive”; to `CCOC(=O)c1c(C)[nH]c(CCC(=O)NCCCN2CCN(c3cc(Cl)ccc3C)CC2)c1C`, 14.7 µM (active); to `CCN1CCc2nc3sc(C(=O)Nc4cccc(Cl)c4C)c(N)c3cc2C1`, “inactive”.

As to `CC(C)Oc1cccc(C2CC(=O)Nc3cc4c(cc32)OCO4)c1` (centres undefined), the Potency result was “inactive”. To `COc1cccc(-c2nc3c(c(SCC(=O)Nc4cccc(C)c4C)n2)Cc2c(CO)cnc(C)c2O3)c1` belongs “inactive”; to `COc1ccc(NC(=O)C2CCC(CNS(=O)(=O)c3ccc(Br)s3)CC2)cc1OC` (centres undefined), “inactive”.

As to `COc1ccccc1NC(=O)c1c(NCc2ccc(C)o2)sc2c1CCCCC2`, the Potency entry is “inactive”. With `COc1ccc(/C=C/C(=O)Nc2ccc3nc4c(c(Nc5ccc(OC)c(OC)c5)c3c2)CCCC4)cc1`, the Potency was 3.69 µM (active). Regarding `CC(=O)c1c(C)oc2ccc(N(C(=O)c3ccncc3)S(=O)(=O)c3ccc(F)cc3C)cc12`, the Potency entry was “inactive”. In the case of `Nc1c(C(=O)c2ccc(F)cc2)sc(Nc2ccccc2F)c1S(=O)(=O)c1ccc(Br)cc1` it was “inactive”; in that of `CC(C)c1cnc2c(c1SCC(=O)c1ccc(Cl)cc1)c(=O)n(C)c(=O)n2C`, “inactive”; in that of `Brc1ccc(CNCCCSc2nnnn2-c2ccccc2)cc1`, “inactive”.
